High-throughput results from PubChem BioAssay.
MIN6 prolif-1: induces beta-cell replication in MIN6 cells; hit rate 0.29% among 330,000; proliferation, % at 10 µM; MIN6 cells proliferation, ATPlite luminescence, 48 h; cells starved in 0.2% serum; 100% = growth in 10% serum;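 active = compounds whose signal lies at least 3.5 SD above the mean of all wells on their plate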;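 note: 0% = DMSO-treated cells in low-serum medium and 100% = 10% serum control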
Myeloid diff 2: promotes myeloid progenitor differentiation. calls only at 10 µM. ER-HoxA9 myeloid progenitors, lysozyme-GFP differentiation, flow cytometry. hit rate 1% among 360,000;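 active = normalized GFP-positive differentiation at or above the plate's own cutoff, the solvent-only control mean plus 3 SD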;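 note: cells exposed to compound for four days before flow analysis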
H9c2 protect: protects H9c2 cardiomyocytes from peroxide injury | H2O2 injury protection, ATPLite, 2 h | protection from H2O2 cell death, % at 20 µM | hit rate 0.63% among 360,000 | AID 588492;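 active = compounds giving at least 50% protection of heart cells from peroxide-induced death in the single-dose screen, raw or plate-pattern-corrected value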;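 note: 0% = DMSO wells with peroxide and 100% = DMSO wells without peroxide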
iPSC survival up: enhancers of human iPSC single-cell survival | hiPSC single-cell survival, ATPlite luminescence; 100% = ROCK inhibitor wells, 0% = DMSO | survival enhancement, % at 20 µM | hit rate 0.044% among 360,000 | AID 602274; in the data active = survival enhancement above about 18%;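 note: cells exposed to compounds for 16 hours before the ATP read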
ABCB6 inh 2: human ABCB6 transporter inhibition; Q9NP58; K562-ABCB6 porphyrin accumulation, flow cytometry, 1 h; hits give low values; fluorescence ratio to DMSO, % at 10 µM; hit rate 0.19% among 360,000;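 active = fluorescence ratio to DMSO below 75%, the collection mean minus 3 SD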;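 note: signal is porphyrin accumulated inside mitochondria; 100% equals median channel fluorescence of DMSO control wells; lower ratio means ABCB6 inhibition with less porphyrin fluorescence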
MIN6 prolif-2: MIN6 beta-cell replication induction, confirmed; shares compounds with MIN6 prolif-1; MIN6 beta-cell proliferation, ATPlite luminescence, 48 h; cells kept in 0.2% serum; scaled between 0.2% and 10% serum; proliferation increase, % at 50 µM; 920 tested, under 10 active; AID 463095;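 active = proliferation increase above 40% at any of the four tested concentrations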
* = called active by the depositor; i = inactive; ? = inconclusive; / = no result shown. The list is not random: actives were taken first. Their share in the collection is about 2.2%.

SMILES	MIN6 prolif-1	Myeloid diff 2	H9c2 protect	iPSC survival up	ABCB6 inh 2	MIN6 prolif-2
COc1ccc(NS(=O)(=O)c2cc(NC(=O)c3ccc(Cl)cc3)ccc2N2CCOCC2)cc1	-5.7	?	-3.3	-1.2	95.0	/
COc1ccc(N2CCN(C(=O)CCc3ccccc3OC)CC2)cc1	-3.2	i	0.1	0.3	94.0	/
COc1cc([N+](=O)[O-])ccc1NC(=O)c1cccc(NC(=O)C(C)C)c1	7.8*	i	1.8	1.0	97.0	-3.2
Cc1ccccc1OCc1nnc(SC(C)C(=O)O)n1-c1ccccc1 (configuration not stated)	/	i	0.9	2.6	105.0	/
COc1ccc(OCCn2cc(C=O)c3ccccc32)cc1	-1.1	i	-1.7	-0.3	102.0	/
CCOC(=O)C1(Cc2ccccc2C)CCCN(C(=O)CCn2nccc2C)C1 (configuration not stated)	10.5*	/	10.0	-1.5	92.0	-3.5
CCCCCCCC(=O)C(C)C(=O)N(C)[C@H](Cc1ccc(OC)cc1)C(=O)N(C)[C@H](C(N)=O)C(C)C (some centres not stated)	-3.5	i	1.6	-0.2	97.0	/
CC1=NN(c2ccccc2)C(=O)/C1=C\c1cn(-c2ccccc2)nc1C	-0.2	i	-0.1	7.6	92.0	/
COc1cccc(-n2nc(C(C)=O)c(C#N)c2-c2ccco2)c1	9.4*	i	-6.3	1.3	102.0	1.8
Cc1ccc(/C=N/NC(=O)CSc2nc3ccccc3s2)o1	0.0*	i	-4.2	-0.7	101.0	2.2
CCCCOC(=O)CSc1nc2c(c(=O)[nH]c(=O)n2C)n1C/C=C(\C)Cl	5.4*	i	10.2	-0.9	89.0	-3.9
O=C(C1CC(c2ccc(F)cc2)=NO1)N1CCN(Cc2ccccc2)CC1 (configuration not stated)	-1.0	i	-6.8	0.4	102.0	/
CCOC(=O)c1[nH]c2ccc(OC)cc2c1NS(=O)(=O)c1ccc(Cl)s1	5.3*	i	-0.9	-0.5	98.0	-6.2
O=[N+]([O-])c1ccc(NNC(=S)Nc2ccccc2)cc1	-3.4	i	-36.3	-0.2	98.0	/
O=C(Nc1cccc(Cl)c1)OCCN1CCN(Cc2ccccc2)CCC1=O	-2.7	i	-12.1	1.0	96.0	/
CN(C)S(=O)(=O)c1ccc(Cl)c(NC(=O)COC(=O)CCC(=O)c2cccs2)c1	2.7	i	-5.7	0.3	102.0	/
COc1ccccc1N1CCN(C(=O)c2cc(-c3ccccc3)on2)CC1	0.3	i	-2.1	3.3	97.0	/
CO/N=C/c1ccc(N2CCOCC2)c([N+](=O)[O-])c1	1.7	i	3.2	-1.0	97.0	/
CCCCc1ccc(-c2csc(/C(C#N)=C\c3ccc(C)o3)n2)cc1	-3.9	i	-0.2	-0.4	120.0	/
O=C1CN(S(=O)(=O)c2ccccc2)c2ccccc2N1	13.2*	i	-2.8	-0.5	98.0	-1.3
O=C(Cc1cccs1)Nc1cccc(-c2nnc(-c3ccco3)o2)c1	1.1	i	3.2	3.2	97.0	/
CCCCCCSc1cc(-c2nc3ccc(Cl)cn3c2NC2CCCCC2)ccc1OC	-6.3	?	-11.4	0.8	107.0	/
CC(=O)NC(NC(=S)N1CCCCCC1)C(Cl)(Cl)Cl (configuration not stated)	-2.7	i	0.6	1.4	98.0	/
COc1cc(/C=C/C(=O)N2CCN(CC(O)COc3ccccc3)CC2)cc(OC)c1OC (configuration not stated)	-2.7	i	6.0	1.2	103.0	/
CCOC(=O)Cc1cc(=O)n2[nH]c(C)c(-c3ccccc3)c2n1	6.1*	i	7.0	2.7	104.0	-2.8
Cc1cc(C)c(S(=O)(=O)c2ccccc2)c(Cl)n1	4.9*	i	0.8	0.4	96.0	-0.7
CCOCCCn1c(=NC(=O)c2cccs2)c(C#N)cc2c(=O)n3ccccc3nc21	13.5*	i	10.9	0.0	98.0	3.1
CCOc1ccc2ncc(S(=O)(=O)c3ccccc3)c(N3CCC4(CC3)OCCO4)c2c1	0.0*	/	/	/	/	-6.4
CC1CCN(CCOc2ccccc2-c2ccccc2)CC1	0.0*	i	-4.0	-1.0	100.0	-5.0
Cc1nc(SCC(=O)NC(=O)NCc2ccccc2)nc(C)c1C	-1.4	i	5.9	1.7	102.0	/
